PubChem BioAssay AID1851 (National Center for Advancing Translational Sciences (NCATS), 2009)
Screen size: about 16,000 compounds; about 4,000 (25%) were called active. Inconclusive results (about 26%) are left out. A selection follows. A number with no mark means an inactive call. Calls come from the whole dose curve; as a rule, active = well fitted curve in the direction sought with a large enough effect; inconclusive = small, poorly fitted or top-dose-only effect, or effect the other way; inactive = no such curve, though single readings can be large or run the other way.
% is set by controls: 0 for no effect and ±100 for the full control effect.

The compounds below were run against Cytochrome P450 2C9 (Homo sapiens) (UniProt P11712) (assay: Cytochrome panel assay with activity outcomes). Settings: recombinant CYP, pro-luciferin dealkylation, luminescence, p450-cyp2c9; series mostly up to 57.1 µM.
Chain of Cytochrome P450 2C9 (Homo sapiens) (P11712 whole entry, looked up): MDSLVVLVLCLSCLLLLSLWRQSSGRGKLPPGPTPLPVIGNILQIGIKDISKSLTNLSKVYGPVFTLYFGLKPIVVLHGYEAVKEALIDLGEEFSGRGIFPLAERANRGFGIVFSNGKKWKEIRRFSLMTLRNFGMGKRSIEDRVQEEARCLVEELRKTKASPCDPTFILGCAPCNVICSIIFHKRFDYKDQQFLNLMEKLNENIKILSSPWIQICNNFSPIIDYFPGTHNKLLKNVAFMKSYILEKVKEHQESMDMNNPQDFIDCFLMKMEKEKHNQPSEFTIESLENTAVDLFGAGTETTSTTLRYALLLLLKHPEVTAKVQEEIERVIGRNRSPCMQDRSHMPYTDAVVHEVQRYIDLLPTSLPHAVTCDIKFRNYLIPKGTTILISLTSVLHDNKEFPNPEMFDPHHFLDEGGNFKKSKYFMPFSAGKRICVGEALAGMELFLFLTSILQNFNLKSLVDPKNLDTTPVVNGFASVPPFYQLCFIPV
`O=c1cc(CF)[nH]c(=S)[nH]1` showed an activity, negative = inhibition of 8.7% [at 11.4 µM].
In the case of `COCCn1c(=O)c(-c2cccc(C#N)c2)nc2cnc(N3CCNCC3)nc21`, the AC50 is reported as 3.98 µM (active).
`CCc1ccc(CN(C(=O)c2cc3ccccc3oc2=O)C2CCS(=O)(=O)C2)cc1` (centres undefined) was tested, and the AC50 was 8.91 µM (active).
With `CCn1c2ccccc2c2cnc(N=CN(C)C)c(C#N)c21` the AC50 was 14.1 µM (active).
Work on `CN(C)CCCN1c2ccc(O)cc2Sc2ccc(Cl)cc21` yielded an activity, negative = inhibition of -1.91% [at 11.4 µM].
In the case of `N[C@H](C(=O)O)c1ccc(C(=O)O)cc1`, the AC50 is reported as “inactive”.
In the case of `FC(F)(F)c1cc(CN2CCCC3(CCNCC3)C2)cc(C(F)(F)F)c1`, the AC50 is reported as “inactive”.
`CCOC(=O)N1CCN(C(=O)C(C)SCc2ccccc2)CC1` (centres undefined) was tested, and the AC50 was 3.55 µM (active).
`O=C1[C@H]2O[C@@H]2[C@@H](O)[C@H]2[C@H]1CCn1c(=O)n(Cc3cc4c(cc3Cl)OCO4)c(=O)n12` was tested, and the activity, negative = inhibition was 3.99% [at 11.4 µM].
`CN(C)C(=O)c1ccc(-c2nccc(N(C)Cc3ccco3)n2)cc1` was tested, and the activity, negative = inhibition was 0.769% [at 2.29 µM].
With `O=C(NCc1cc(F)cc2c1OCCO2)[C@H]1C[C@@H]1[C@H](NP(=O)(c1ccccc1)c1ccccc1)c1ccccc1` the AC50 was 12.6 µM (active).
For `CCCNC(=O)Cn1cnc2sc(C(=O)Nc3ccc4c(c3)OCO4)c(C)c2c1=O`, the AC50 was 1.12 µM (active).
Work on `CC(C)=CCC/C(C)=C/CO/N=C1/C[C@@H](O)[C@@H](O)[C@@H]2[C@@H]3C(=O)N(C(C)(C)C)C(=O)[C@H]3CC[C@@H]12` yielded an activity, negative = inhibition of -9.91% [at 11.4 µM].
With `Cc1nn(C(C)(C)C)c(OC(=O)c2ccco2)c1Sc1ccccc1` the AC50 was 10 µM (active).
With `CCOC(=O)Cc1cc(=O)n2[nH]c(C)c(C#N)c2n1` the AC50 was “inactive”.
With `Cc1ccc2nc(NC(=O)CSc3nc4c(c(=O)n3C)SC(C)C4)sc2c1` (centres undefined) the AC50 was 1.78 µM (active).
In the case of `CCOC(=O)N1CCN(C(=O)c2cc(-c3ccc(F)cc3)[nH]c2C)CC1`, the AC50 is reported as “inactive”.
For `COC(=O)[C@@]1(Cc2ccc(F)cc2)[C@H]2c3cc(C(=O)N4CCCC4)n(CCc4c[nH]c5ccccc45)c3C[C@H]2CN1C(=O)c1ccccc1`, the AC50 was 2.51 µM (active).
In the case of `Cc1ccc(C(=O)C(OC(=O)COc2ccccc2C)c2ccccc2)cc1` (centres undefined), the AC50 is reported as 15.8 µM (active).
`CC1CC2(CCCCC2)N2C(=O)C(=O)c3cccc1c32` (centres undefined) was tested, and the AC50 was 5.01 µM (active).
`CCc1ccc(C2=Nn3c(nnc3-c3cccs3)SC2)cc1` was tested, and the AC50 was 7.08 µM (active).
In the case of `CN1CCC(=C2c3ccccc3C=Cc3ccccc32)CC1`, the AC50 is reported as “inactive”.
With `Nc1nc2ncc(CNc3ccc(C(=O)N[C@@H](CCC(=O)O)C(=O)O)cc3)nc2c(=O)[nH]1` the AC50 was “inactive”.
For `COc1ccc2c(c1)c(CC(=O)N1CCOCC1)c(C)n2C(=O)c1ccc(Cl)cc1`, the AC50 was “inactive”.
In the case of `CC(C)(CS)C(=O)N1CCC[C@H]1C(=O)O`, the AC50 is reported as “inactive”.
In the case of `[N-]=[N+]=Nc1ccc(C(=O)CSC[C@@H](NC(=O)CC[C@@H](N)C(=O)O)C(=O)NCC(=O)O)cc1`, the AC50 is reported as “inactive”.
`O=C(O)c1cc(-c2ccncc2)nc2ccccc12` was tested, and the activity, negative = inhibition was -29.2% [at 11.4 µM].
With `CCC(Sc1nc(C)cc(=O)[nH]1)C(=O)Nc1nc2c(s1)CCCC2` (centres undefined) the AC50 was 7.94 µM (active).
`CC(=O)NCCNc1nc(-c2ccccc2C(F)(F)F)nc2ccccc12` gave an activity, negative = inhibition of 5.47% [at 2.29 µM].
For `N#Cc1c(N2CCN(C(=O)c3ccccc3Cl)CC2)nc(-c2ccccc2)c2c1CCCC2`, the AC50 was 2.51 µM (active).
In the case of `CC1=c2c(oc3cc(O)c(Nc4c(C)cc(O)cc4O)c(C)c23)=CC(=O)C1=Nc1c(C)cc(O)cc1O`, the AC50 is reported as 3.16 µM (active).
`NC(=O)c1csc(-c2ccc(CO)o2)n1` showed an activity, negative = inhibition of 6.84% [at 11.4 µM].
Work on `CC(C)N=C(N)/N=C(\N)Nc1ccc(Cl)cc1` yielded an activity, negative = inhibition of 13.8% [at 25.6 µM].
`COc1ccc2c3c([nH]c2c1)[C@H]1C[C@@H]2[C@@H](C[C@@H](O)[C@H](OC)[C@H]2C(=O)O)CN1CC3` showed an activity, negative = inhibition of 4.43% [at 11.4 µM].
In the case of `CC[C@@H]1CN2CCc3cc(OC)c(OC)cc3[C@H]2C[C@@H]1C[C@@H]1NCCc2cc(OC)c(OC)cc21`, the AC50 is reported as “inactive”.
For `Nc1nc2c(c(=O)[nH]1)N[C@H](CCNc1ccc(C(=O)O)cc1)CN2`, the activity, negative = inhibition was 10.2% [at 11.4 µM].
`Cn1cccc1C(=O)N1CCC2(CCCN(c3ccccc3)C2)CC1` was tested, and the AC50 was 15.8 µM (active).
With `CO/N=C(\C(=O)N[C@@H]1C(=O)N2C(C(=O)[O-])=C(C[N+]3(C)CCCC3)CS[C@@H]12)c1csc(N)n1` the AC50 was “inactive”.
For `CCn1c(CNC(=O)COc2ccc(C(C)C)cc2)nnc1SCC(=O)Nc1cc(F)ccc1C`, the AC50 was “inactive”.
In the case of `Cc1cc2ncn(/N=C/c3ccc([N+](=O)[O-])o3)c2cc1C`, the AC50 is reported as “inactive”.
`O=C1C2=C(NC(=S)NC2c2ccc(Cl)cc2)NC(c2ccc(Cl)cc2)N1c1ccc(Cl)cc1` (centres undefined) was tested, and the AC50 was 11.2 µM (active).
For `COc1cccc(-c2nc(Nc3ccncc3)c3ccccc3n2)c1`, the activity, negative = inhibition was -24.2% [at 2.29 µM].
`OCCN(CO)CO` gave an activity, negative = inhibition of -10.4% [at 11.4 µM].
`Cc1c(NC(=O)C23CC4CC(CC(C)(C4)C2)C3)c(=O)n(-c2ccccc2)n1C` was tested, and the AC50 was “inactive”.
With `Cc1cc(C(=O)CSc2nnc(-c3ccccc3)o2)c(C)n1CC1COc2ccccc2O1` (centres undefined) the AC50 was 3.55 µM (active).
With `CNc1cc(-c2ccccc2CN(C)C)ncn1` the activity, negative = inhibition was 24.8% [at 2.29 µM].
Work on `O=C(O)[C@H]([C@H]1NCCS1)N1Cc2ccccc2C1` yielded an activity, negative = inhibition of 1.08% [at 11.4 µM].
In the case of `CCNc1ncc2nc(CCc3ccccc3)c(=O)n(-c3ccccc3)c2n1`, the AC50 is reported as 12.6 µM (active).
With `COCCNc1cc(-c2c(C)noc2C)ncn1` the activity, negative = inhibition was 6.99% [at 2.29 µM].
